Source: PubChem BioAssay (NCI)
Compounds without any hit were thinned out: in the full panel of roughly 83,000, 20% have a hit.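 Plates (96-well) were seeded with cells, treated with compound at one concentration, and incubated for 48 hours before percent growth was determined.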 A number with no mark means an inactive call. Calls of active or inactive are those of the source. How the source made its calls: active means growth percent below 10; inactive means the rest.

How the values were obtained:
Assay in all cases: NCI-60 one-dose screen, 48 h (100 = growth as untreated, 0 = no growth, -100 = all killed)
Settings in all cases: 10 µM
SK-MEL-2 melanoma = test system: SK-MEL-2 melanoma
EKVX NSCLC = test system: EKVX NSCLC
SN12C renal = test system: SN12C renal
UO-31 renal = test system: UO-31 renal
TK-10 renal = test system: TK-10 renal
ACHN renal = test system: ACHN renal
CAKI-1 renal = test system: CAKI-1 renal
A498 renal = test system: A498 renal
CCRF-CEM leukemia = test system: CCRF-CEM leukemia
MOLT-4 leukemia = test system: MOLT-4 leukemia
SR leukemia = test system: SR leukemia
RPMI-8226 leukemia = test system: RPMI-8226 leukemia
OVCAR-8 ovarian = test system: OVCAR-8 ovarian
OVCAR-5 ovarian = test system: OVCAR-5 ovarian
OVCAR-4 ovarian = test system: OVCAR-4 ovarian
SK-OV-3 ovarian = test system: SK-OV-3 ovarian
IGROV1 ovarian = test system: IGROV1 ovarian
OVCAR-3 ovarian = test system: OVCAR-3 ovarian
HS 578T breast = test system: HS 578T breast
NCI/ADR-RES ovarian = test system: NCI/ADR-RES ovarian

CC(=O)Oc1ccccc1C(=O)Oc1ccc(C(=O)/C=C/c2ccncc2)cc1
growth (SK-MEL-2 melanoma): 108%
growth (EKVX NSCLC): 80.6%
growth (SN12C renal): 18.6%
growth (UO-31 renal): 38.7%
growth (TK-10 renal): 91.6%
growth (ACHN renal): 56%
growth (CAKI-1 renal): 59.7%
growth (A498 renal): 84%
growth (CCRF-CEM leukemia): 43.6%
growth (MOLT-4 leukemia): 40.1%
growth (SR leukemia): 7.37% (active)
growth (RPMI-8226 leukemia): 13.6%
growth (OVCAR-8 ovarian): 30.8%
growth (OVCAR-5 ovarian): 62.7%
growth (OVCAR-4 ovarian): 59.9%
growth (SK-OV-3 ovarian): 96.7%
growth (IGROV1 ovarian): 22.3%
growth (OVCAR-3 ovarian): 19.5%
growth (HS 578T breast): 32.8%
growth (NCI/ADR-RES ovarian): 63.5%

COC(=O)c1c(C(=O)OC)c2n(c1C)[C@@H]([C@@H](C)[C@H]1CC[C@H]3[C@@H]4CCC5=CC(=O)CC[C@]5(C)[C@H]4CC[C@]13C)SC2
growth (SK-MEL-2 melanoma): 40.2%
growth (EKVX NSCLC): 26.2%
growth (SN12C renal): 58%
growth (UO-31 renal): 30.1%
growth (TK-10 renal): 57.9%
growth (ACHN renal): 46%
growth (CAKI-1 renal): -3.55% (active)
growth (A498 renal): 71.8%
growth (CCRF-CEM leukemia): 10.2%
growth (MOLT-4 leukemia): 2.64% (active)
growth (SR leukemia): 17.9%
growth (RPMI-8226 leukemia): -11.5% (active)
growth (OVCAR-8 ovarian): 26.7%
growth (OVCAR-5 ovarian): 54.2%
growth (OVCAR-4 ovarian): 38.5%
growth (SK-OV-3 ovarian): 48.7%
growth (IGROV1 ovarian): 75.9%
growth (OVCAR-3 ovarian): 51.4%
growth (HS 578T breast): 56.6%
growth (NCI/ADR-RES ovarian): 7.08% (active)

COc1ccc2ncc(C#Cc3cncc(C(=O)Nc4ccc(CN5CCN(C)CC5)c(C(F)(F)F)c4)c3)n2n1
growth (SK-MEL-2 melanoma): -55.3% (active)
growth (EKVX NSCLC): -99.7% (active)
growth (SN12C renal): -93.5% (active)
growth (UO-31 renal): -90.1% (active)
growth (TK-10 renal): -76% (active)
growth (ACHN renal): -98.3% (active)
growth (CAKI-1 renal): -75.8% (active)
growth (A498 renal): 31.7%
growth (CCRF-CEM leukemia): 2.67% (active)
growth (MOLT-4 leukemia): -26.7% (active)
growth (SR leukemia): -26.3% (active)
growth (RPMI-8226 leukemia): -26.3% (active)
growth (OVCAR-8 ovarian): -49.2% (active)
growth (OVCAR-5 ovarian): -94.5% (active)
growth (OVCAR-4 ovarian): -75.2% (active)
growth (SK-OV-3 ovarian): 49.8%
growth (IGROV1 ovarian): -76.1% (active)
growth (OVCAR-3 ovarian): -93.2% (active)
growth (HS 578T breast): -2.29% (active)
growth (NCI/ADR-RES ovarian): -81.4% (active)

NS(=O)(=O)c1ccc(N=Nc2c(O)n(CC(=O)Nc3ccccc3Br)c3ccccc23)cc1
growth (SK-MEL-2 melanoma): 1.95% (active)
growth (EKVX NSCLC): 49.1%
growth (SN12C renal): 47.6%
growth (UO-31 renal): 14.4%
growth (TK-10 renal): 63.3%
growth (ACHN renal): 13.9%
growth (CAKI-1 renal): 23.7%
growth (A498 renal): 94.1%
growth (CCRF-CEM leukemia): 57.2%
growth (MOLT-4 leukemia): 41.4%
growth (SR leukemia): 41.3%
growth (RPMI-8226 leukemia): 37.3%
growth (OVCAR-8 ovarian): 18.6%
growth (OVCAR-5 ovarian): 70.2%
growth (OVCAR-4 ovarian): 69.4%
growth (SK-OV-3 ovarian): 41.5%
growth (IGROV1 ovarian): 26.4%
growth (OVCAR-3 ovarian): 45.7%
growth (HS 578T breast): 45.7%
growth (NCI/ADR-RES ovarian): 43.6%

O=C1CCC(N2Cc3c(NCc4ccc(-c5ccccc5)cc4)cccc3C2=O)C(=O)N1 (stereo not drawn)
growth (SK-MEL-2 melanoma): 101%
growth (EKVX NSCLC): 84.2%
growth (SN12C renal): 73.8%
growth (UO-31 renal): 45.3%
growth (TK-10 renal): 79.1%
growth (ACHN renal): 73.2%
growth (CAKI-1 renal): 82.8%
growth (A498 renal): 70.5%
growth (CCRF-CEM leukemia): 19.9%
growth (MOLT-4 leukemia): 13.4%
growth (SR leukemia): 72.5%
growth (RPMI-8226 leukemia): 68.5%
growth (OVCAR-8 ovarian): 34.9%
growth (OVCAR-5 ovarian): 83.7%
growth (OVCAR-4 ovarian): 69.8%
growth (SK-OV-3 ovarian): 103%
growth (IGROV1 ovarian): 57.4%
growth (OVCAR-3 ovarian): 82.8%
growth (HS 578T breast): 51.7%
growth (NCI/ADR-RES ovarian): 52.6%

C=C[C@@]12CN3CC[C@]1(O)[C@@](C(=O)OC)(CO2)c1[nH]c2ccccc2c1C3
growth (SK-MEL-2 melanoma): 86.1%
growth (EKVX NSCLC): 53.5%
growth (SN12C renal): 67.5%
growth (UO-31 renal): 69.5%
growth (TK-10 renal): 97%
growth (ACHN renal): 73.6%
growth (CAKI-1 renal): 70.1%
growth (A498 renal): 81.8%
growth (CCRF-CEM leukemia): 55.3%
growth (MOLT-4 leukemia): 76.7%
growth (SR leukemia): 75.5%
growth (RPMI-8226 leukemia): 46.9%
growth (OVCAR-8 ovarian): 62.8%
growth (OVCAR-5 ovarian): 49.2%
growth (OVCAR-4 ovarian): 62.3%
growth (SK-OV-3 ovarian): 115%
growth (IGROV1 ovarian): 95.2%
growth (OVCAR-3 ovarian): 61.6%
growth (NCI/ADR-RES ovarian): 49.1%

COc1ccc2[nH]c(=O)c(CSc3ccc(Nc4nccc(-c5ccc(Cl)cc5)n4)cc3)cc2c1
growth (SK-MEL-2 melanoma): 94.3%
growth (EKVX NSCLC): 86.8%
growth (SN12C renal): 83.7%
growth (UO-31 renal): 85.5%
growth (TK-10 renal): 124%
growth (ACHN renal): 90.3%
growth (CAKI-1 renal): 76.3%
growth (A498 renal): 141%
growth (CCRF-CEM leukemia): 96.7%
growth (MOLT-4 leukemia): 84.4%
growth (SR leukemia): 90.9%
growth (RPMI-8226 leukemia): 81.3%
growth (OVCAR-8 ovarian): 70.3%
growth (OVCAR-5 ovarian): 96.6%
growth (OVCAR-4 ovarian): 94.8%
growth (SK-OV-3 ovarian): 119%
growth (IGROV1 ovarian): 105%
growth (HS 578T breast): 63.8%
growth (NCI/ADR-RES ovarian): 73.7%
